# Results reported in ChEMBL document CHEMBL3988442, “University of Dundee, Small-Polar-MMV Screening Library” (2021).
# In all, about 38,000 compounds went through this assay and about 1,200 (3.2%) showed an effect of 50% or more. The median lay at about -58%. The full list was thinned out, with strong results kept by preference.
# System: Plasmodium falciparum
# Experiment: Calibr Malaria Delayed Death Assay SOP
# Type: functional, organism-based
# Parameters: scale not given: in the data most compounds retested in dose-response had high values
# Settings: concentration 4.99e-06 (unit not given; other assays of the set use mol/L)
row,SMILES,Percent Effect [%]
1,O=C(c1cnccn1)N1CCCC(c2cccc(-n3ccnc3)n2)C1 (stereo not given),-38.64
2,Cc1ccccc1SCC(=O)NC1CCC(O)CC1 (stereo not given),-39.35
3,Cc1nc(C2CCCN2C(=O)CCOCc2ccccc2)no1 (stereo not given),-117.2
4,Cc1cc(C)cc(OCCN(C)C(=O)NC(C)c2nncn2C)c1 (stereo not given),-106.2
5,Fc1ccc(CNCc2cc(Br)c3c(c2)OCO3)cc1,-20.04
6,CC(=O)N1CCO[C@@H]2CN(C(=O)NCc3ccccc3)CC[C@@H]2C1,-111.3
7,CN(Cc1cc(Br)cn1C)C(=O)c1cccnc1,-12.65
8,O=C(CCc1nnc2ccccn2c1=O)NCc1cccnc1,-35.93
9,CCn1cncc1C1CC(=O)Nc2c1c(C)nn2-c1ccc(C)cc1 (stereo not given),-199.9
10,CCOC(=O)C1(Cc2ccccc2)CCCN(Cc2nccn2CC)C1 (stereo not given),71.35
11,O=C(Cc1ccn[nH]1)N1CCc2cc(Br)sc2C1,-31.09
12,Cc1ccc(O)c(CNC2CCc3nc(C)nn3C2)n1 (stereo not given),-50.72
13,Cc1noc([C@H]2CC[C@@H]3[C@@H](CCN3c3ncccn3)O2)n1,-94.2
14,CCc1cccc(N2CCC(NC(=O)CCNC(N)=O)CC2)c1,-70
15,O=C(CN1CCCC1c1nc2cc(F)ccc2[nH]1)NCc1ccccn1 (stereo not given),-65.25
16,CC1CCN(CCCNS(=O)(=O)Cc2ccccc2F)CC1,25.53
17,Cc1c[nH]c(CN(C)C(=O)C(C)(C)NC(=O)c2cccs2)n1,-87.6
18,CCC1COCCN1C(=O)NCc1nccn1CCc1ccccc1 (stereo not given),-72.5
19,Cc1c(-c2cc(C(F)(F)F)nc(N3CCC(N)CC3)n2)cnn1C,19.65
20,CC(C)[C@@H]1CN(C(=O)NCc2ccco2)C[C@H]1N(C)C,-12.41
21,CC(C)N(CCNC(=O)c1[nH]nc2ccc(I)cc12)C(C)C,86.77
22,CN(C)[C@@H]1CCN(c2ncccn2)[C@H]1Cc1cccnc1.O=C(O)C(F)(F)F.O=C(O)C(F)(F)F,10.59
23,Cc1ccc(CN(C)C(=O)CN2CCc3ccccc3C2)o1,-48.11
24,O=C(NCCc1nccs1)C(c1ccccc1)n1cnnn1 (stereo not given),-126.4
25,Cc1cccc(N2CCOCC3(C2)CN(c2ccoc2)C(=O)CO3)n1.O=C(O)C(F)(F)F (stereo not given),65.62
26,Cn1cc(C2CCCN2C(=O)CCCOc2ccc(F)cc2)cn1 (stereo not given),-105.8
27,Cc1c(C(C)NC2CCOCC2)cnn1-c1ccc(F)cc1F (stereo not given),-4.766

row,SMILES,Percent Effect [%]
1,CC(=O)c1ccc(CNC(=O)c2c(C)cc(C)cc2C)nc1C,-62.27
2,CCOc1ccnc(N2CCCN(c3nc(CC)ns3)CC2)n1,-65.97
3,CS(=O)(=O)N1CCC2(CC1)CC(NCc1ccccn1)c1ccccc12 (stereo not given),1.106
4,COc1cc(-c2cccc3c2OC(CN)C3)ccc1O (stereo not given),37.76
5,CCOC(=O)C1=NOC(Cc2cc(OC)c3c(c2)OCO3)C1 (stereo not given),-124.2
6,CC(C)NC(=O)C1CN(C(=O)Cc2ccccc2)CC12CCOCC2 (stereo not given),-95.53
7,CC1CCN(CC2(O)CCCN(Cc3cccc(F)c3F)C2=O)CC1 (stereo not given),-78.62
8,CNS(=O)(=O)C1CCN(c2cc(C(C)C)nc(C(C)C)n2)C1 (stereo not given),-29.56
9,CN1CCC(c2cccc(Cc3ccccc3)n2)CC1,-0.8146
10,NS(=O)(=O)c1cnn(CCC(=O)N(Cc2ccccc2)C2CC2)c1,-42.03
11,CCOc1ccc(Br)cc1-c1cc(N)[nH]n1.Cl,-27.86
12,CC(C#N)CN(C)C(=O)CCNC(=O)OCC(F)(F)F (stereo not given),-88.17
13,CCC(=O)N1CCC2(CC1)CC(NC(=O)N(C)C)c1cc(C)ccc12 (stereo not given),-96.24
14,CN(Cc1cccnc1)[C@@H]1CN(c2ncc(F)cn2)[C@@H]2CCCO[C@H]12,-11.41
15,COc1cccc(CNc2ccc(F)c(Cl)c2)c1O,-125.4
16,COc1ccc(C(C)NC(=O)NCCc2ccc(C)nc2)c(OC)c1 (stereo not given),-63.03
17,Cc1ccnc(N2CCN(C[C@]3(O)CCCN4CCCC[C@@H]43)CC2)c1,7.79
18,CCCC(O)CN1CCC(=O)N(CC)Cc2cc3c(cc21)OCO3 (stereo not given),-23.81
19,CNC(=O)CCN1CCCC1c1ccccc1Br (stereo not given),-26.77
20,Cn1cnc(S(=O)(=O)NCCC(O)c2ccc3c(c2)OCO3)c1 (stereo not given),-141.1
21,O=C(NCC(O)c1ccc(Cl)c(F)c1)NC1CC=CC1 (stereo not given),-17.82
22,CC(C)CN1CCC2(CC1)CC(NS(C)(=O)=O)c1ccccc1O2.O=C(O)C(F)(F)F (stereo not given),-52.98
23,CN(CCOCC1CC1)C(=O)Nc1ccc([S+](C)[O-])cc1 (stereo not given),-126.1
24,COc1cnc(N2CCN(C)CC2)nc1-c1ccnn1C,-14.56
25,CCn1cc(CNC(=O)CCc2nnc(-c3ccc(C)s3)o2)cn1,-44.03
26,COc1cccc2c1OCC(Cc1cc(C(N)=O)ccn1)C2 (stereo not given),-54.91
27,O=C(CN(CC1CCC1)CC(F)(F)F)N1CCCC1,-123.3

row,SMILES,Percent Effect [%]
1,O=C1N(Cc2ccc(F)c(F)c2)CCCC1(O)CNCC1CCCCC1 (stereo not given),73.06
2,Cc1cc(S(C)(=O)=O)c(C)c(S(=O)(=O)N2CCCCCC2)c1,-98.91
3,CN(C)C(=O)N1CCC2(CC(=O)N(c3cccc(C#N)c3)C2)C1 (stereo not given),-56.91
4,Cc1ccccc1CN1C[C@@H](CN(C)CCO)[C@@H](CO)C1,6.489
5,COCc1ncc(CN(CCN(C)C)Cc2ccc(C)s2)cn1,1.94
6,O=C1CC(c2cccs2)c2sc(C(=O)O)c(-c3ccccc3)c2N1 (stereo not given),-70.62
7,Cc1cnn(CCC(=O)N2CCCN(c3ccccc3C#N)CC2)c1,-36.97
8,O=C(NCC(=O)N1CCCC1Cc1cccc(F)c1)C1CCCC1 (stereo not given),-29.53
9,CN(C)c1nc(N)nc(CN2CCC(c3ccccc3)CC2)n1,80.66
10,Cc1cnccc1CN1CC[C@H](Oc2cccc(F)c2)[C@@](C)(O)C1,79.24
11,COc1ccccc1S(=O)(=O)NCC(c1cccn1C)N(C)C (stereo not given),10.47
12,CO[C@@H]1CCN(Cc2ccc(C)o2)[C@H]1Cc1ccccc1.O=C(O)C(F)(F)F,-53.14
13,Cc1nc(C2CCNCC2)cc(N(C)Cc2cc3cc(F)ccc3[nH]2)n1,75.18
14,Cc1noc(C)c1CN1CCO[C@H]2CN(Cc3cccc(F)c3)C[C@H]21.O=C(O)C(F)(F)F.O=C(O)C(F)(F)F,-38.58
15,O=C(O)CCCC(=O)N1CCC(c2noc3cc(F)ccc23)CC1,-131.6
16,Cn1ncc2c(N[C@@H]3C[C@@H]4CC[C@H]3C4)nc(-c3ccncc3)nc21,-96.32
17,CCNc1ncc2c(n1)CN(c1ccc(OC(F)(F)F)cc1)C2=O,14.47
18,CN(CCCOc1ccccc1)S(=O)(=O)c1cnn(C)c1,-2.544
19,Cc1ccc(C(=O)N2CCO[C@H]3[C@H](OCC4CCOCC4)CC[C@@H]32)o1,-19.31
20,CCOc1ccc(Cl)cc1CNCCCn1ccnc1,51.78
21,COCC(C)NC(=O)CN1CCC(CO)CC1 (stereo not given),-50.48
22,COc1ccc(C(=O)O)c(OCC(=O)NC(C)c2ccccc2)c1 (stereo not given),-10.57
23,CN(C)C(C)(C)CNC(=O)C(C)(C)c1ccccc1F,51.42
24,CC(C)c1nncn1CCNC(=O)c1ccc(Cl)cc1O,-118.9
25,COc1ccc(N2CCN(C(=O)CCc3n[nH]c(C)n3)CC2=O)cc1,-47.6
26,CNc1nc2c(s1)C(=O)CN(C(=O)NCCc1ccccc1)C2,-35.41
27,CCC(Nc1nc(CCN)nc2ccccc12)c1cc(C)ccn1 (stereo not given),-26.25

row,SMILES,Percent Effect [%]
1,O=C1N(Cc2cccc(F)c2F)CCCC1(O)CNCC1CCCCC1 (stereo not given),73.31
2,Cc1cccc(CN2CCC(NS(C)(=O)=O)CC2)n1,-83.22
3,COc1cccc(CC2CCCN2CC(N)=O)c1 (stereo not given),-61.65
4,CCC(=O)NCC(=O)NC(C)c1ccc(OCCC(C)C)cc1 (stereo not given),22.17
5,CC(C)c1noc(C2CCN(C(=O)c3cccs3)CC2)n1,-59
6,N#Cc1ccc(F)c(CNC(=O)NC(CO)c2ccccc2)c1 (stereo not given),-103.2
7,Cc1cc(C(=O)N(CCN(C)C)Cc2ccc(Cl)cc2)no1,51.61
8,COc1cc(CN2CCCC2)ccc1Oc1ccc2c(c1)CC(CN)O2 (stereo not given),58.6
9,CCC(=O)NCC(=O)NCC(C)(C)c1cccc(Br)c1,86.82
10,O=C(CCCNC(=O)C1CCCO1)Nc1ccc(Cl)cc1 (stereo not given),-38.58
11,Cc1cc(N2CCCN(CCc3ccccc3)CC2)ccn1,86.4
12,Fc1ccc(-n2cccn2)c(CN2CCCCC2CCn2ccnc2)c1 (stereo not given),3.883
13,CC(=O)N1CCC2(CC1)CC(NC(=O)N(C)C)c1cc(C)ccc12 (stereo not given),-69.21
14,CC(C)Cc1cc(-c2cc(-c3ccc[nH]3)nc(N)c2C#N)n[nH]1,60.25
15,CN(Cc1cccc(F)c1)C(=O)CS(=O)(=O)Cc1c(Cl)cccc1Cl,82.58
16,O=C1CCCCCN1CCC(=O)N1CCCC(c2ccn[nH]2)C1 (stereo not given),-59.24
17,Cc1cc(Cl)ccc1S(=O)(=O)NCC(C)N1CCN(C)CC1 (stereo not given),73.33
18,CCn1cc(CNC2CCN(c3cccc(Cl)c3)C2)cn1 (stereo not given),17.81
19,CSCCC(NC(=O)c1nc(SC)ncc1Cl)C(=O)O (stereo not given),-13.47
20,CSc1nccn1-c1cccc(C(=O)NCCN2CCS(=O)(=O)CC2)c1,-149.1
21,Cc1cnc(N2CCC3(CCCN(c4ncc(F)cn4)C3)C2)nc1 (stereo not given),-149.1
22,Cc1cccc(C(C(=O)N2CC(Oc3ccccc3F)C2)N(C)C)c1 (stereo not given),-1.988
23,O=C(c1cccc(CO)n1)N1CCCC1c1nc2cc(F)ccc2[nH]1 (stereo not given),-67.52
24,CC1CN(CC(=O)NCc2ccc(F)cc2)CCN1c1nccs1 (stereo not given),-59.43
